# Assay results: the supplement of paper PMC8728848
# About 410 targets per protein were measured; listed, in parts, are those with the strongest signals and a random draw of the rest.
# B1: AT5G01260(PC)(40) (Arabidopsis thaliana), Q9LFB0 (protein)
# chain: MIGIGRTLTSSSPSKIILEDLPPGIYRYGTEIFTSVPRKTFHHIKFLRLDSAQSSRILKPVPLRSSSIKDSQVNVEDEEIEASNKTVRVRFQLRKECVFGEHFFIVGDDPVFGGLWDPETALPLNWSDGNVWTVDLDLPVGRLVEFKLLLKAQTGEILWQPGPNRALETWETNKTIRICEDWDNADLQMMIEEDFVPYTNISSIGSEDEDEVLGSVQQNSSVVAVENAGYVSDESAQNSSFSIQSEKTMEPSNGALTAREVIKEAMFTEEESPVLVPGLIPLSDLDNEQVEVINEGKAETFPEVDKKQEPKAERNKKAKVKAISLFEKSEQEAVKSVEQRQYNAVEEEQQRLETEPLGTPDVLFENDIQWGRRTLYKLLSNFRLF
# Experiments:
# Assay in all cases: glycan array binding signal (z-score within array); higher = stronger binding
# Details in all cases: glycan notation: IUPAC condensed, linker removed
# Gal(b1-4)GlcNAc = target: Gal(b1-4)GlcNAc
# How it was run: (§1)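 From the Consortium for Functional Glycomics database, 3228 arrays were curated, keeping only those whose protein sequence was available. Binding is given as a within-array Z-score averaged across arrays sharing a protein sequence and across linkers. Negative Z-scores can be read as non-binding.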
# [1] = target: Gal(b1-4)GlcNAc(b1-2)Man(a1-3)[GlcNAc(b1-2)Man(a1-6)]Man(b1-4)GlcNAc(b1-4)GlcNAc
# How it was run: as §1
# [2] = target: Gal(b1-4)GlcNAc(b1-2)[Gal(b1-4)GlcNAc(b1-4)]Man(a1-3)[GlcNAc(b1-4)][Gal(b1-4)GlcNAc(b1-2)[Gal(b1-4)GlcNAc(b1-6)]Man(a1-6)]Man(b1-4)GlcNAc(b1-4)GlcNAc
# How it was run: as §1
# [3] = target: Gal(b1-4)GlcNAc(b1-2)[Gal(b1-4)GlcNAc(b1-6)]Man(a1-6)[Gal(b1-4)GlcNAc(b1-2)Man(a1-3)]Man(b1-4)GlcNAc(b1-4)GlcNAc
# How it was run: as §1
# [4] = target: Gal(b1-4)GlcNAc(b1-2)[Gal(b1-4)GlcNAc(b1-6)]Man(a1-6)[Gal(b1-4)GlcNAc(b1-2)Man(a1-3)]Man(b1-4)GlcNAc(b1-4)[Fuc(a1-6)]GlcNAc
# How it was run: as §1
# [5] = target: Gal3S(b1-4)[Fuc(a1-3)]Glc6S
# How it was run: as §1
# Gal6S(b1-3)GlcNAc6S = target: Gal6S(b1-3)GlcNAc6S
# How it was run: as §1
# [6] = target: GalNAc(a1-3)GalNAc(b1-3)Gal(a1-4)Gal(b1-4)Glc
# How it was run: as §1
# [7] = target: GalNAc(b1-3)Gal(a1-4)Gal(b1-4)GlcNAc
# How it was run: as §1
# [8] = target: GalNAc(b1-3)Gal(a1-6)Gal(b1-4)Glc
# How it was run: as §1
# GalNAc(b1-4)GlcNAc = target: GalNAc(b1-4)GlcNAc
# How it was run: as §1
# [9] = target: GlcNAc(a1-4)Gal(b1-4)GlcNAc(b1-3)Gal(b1-4)Glc
# How it was run: as §1
# [10] = target: GlcNAc(b1-2)Man(a1-3)[GlcNAc(b1-2)Man(a1-6)]Man(b1-4)GlcNAc(b1-4)GlcNAc
# How it was run: as §1
# [11] = target: GlcNAc(b1-3)Gal(b1-4)GlcNAc(b1-3)Gal(b1-4)GlcNAc(b1-2)[GlcNAc(b1-3)Gal(b1-4)GlcNAc(b1-3)Gal(b1-4)GlcNAc(b1-6)]Man(a1-6)[GlcNAc(b1-3)Gal(b1-4)GlcNAc(b1-3)Gal(b1-4)GlcNAc(b1-2)Man(a1-3)]Man(b1-4)GlcNAc(b1-4)[Fuc(a1-6)]GlcNAc
# How it was run: as §1
# [12] = target: GlcNAc(b1-4)[GlcNAc(b1-6)]GalNAc
# How it was run: as §1
# [13] = target: GlcNAc6S(b1-3)Gal(b1-4)GlcNAc
# How it was run: as §1
# Neu5Ac(a2-3)Gal = target: Neu5Ac(a2-3)Gal
# How it was run: as §1
# [14] = target: Neu5Ac(a2-3)Gal(b1-3)GlcNAc(b1-2)Man
# How it was run: as §1
# [15] = target: Neu5Ac(a2-3)Gal(b1-3)[Neu5Ac(a2-6)]GalNAc
# How it was run: as §1
# [16] = target: Neu5Ac(a2-3)Gal6S(b1-4)GlcNAc
# How it was run: as §1
# Neu5Ac(a2-3)GalNAc = target: Neu5Ac(a2-3)GalNAc
# How it was run: as §1
# [17] = target: Neu5Ac(a2-6)Gal(b1-4)GlcNAc(b1-2)Man(a1-6)[Gal(b1-4)GlcNAc(b1-2)Man(a1-3)]Man(b1-4)GlcNAc(b1-4)GlcNAc
# How it was run: as §1
# [18] = target: Neu5Ac(a2-6)Gal(b1-4)GlcNAc(b1-3)Gal(b1-4)GlcNAc(b1-2)Man(a1-3)[Neu5Ac(a2-6)Gal(b1-4)GlcNAc(b1-3)Gal(b1-4)GlcNAc(b1-2)Man(a1-6)]GalNAc
# How it was run: as §1
# [19] = target: Neu5Ac(a2-6)Gal(b1-4)GlcNAc(b1-3)Gal(b1-4)[Fuc(a1-3)]GlcNAc(b1-3)Gal(b1-4)[Fuc(a1-3)]GlcNAc
# How it was run: as §1
# [20] = target: Neu5Ac(a2-6)Gal(b1-4)GlcNAc(b1-3)[Neu5Ac(a2-6)Gal(b1-4)GlcNAc(b1-6)]GalNAc
# How it was run: as §1
# [21] = target: Neu5Ac(a2-8)Neu5Ac(a2-8)Neu5Ac
# How it was run: as §1
# Neu5Ac(b2-6)GalNAc = target: Neu5Ac(b2-6)GalNAc
# How it was run: as §1
# [22] = target: Neu5Gc(a2-3)Gal(b1-3)GlcNAc
# How it was run: as §1
binder,measurement,setting,value
B1,glycan array binding signal (z-score),Gal(b1-4)GlcNAc,0.708
same,glycan array binding signal (z-score),[1],-0.702
same,glycan array binding signal (z-score),[2],-0.552
same,glycan array binding signal (z-score),[3],0.037
same,glycan array binding signal (z-score),[4],0.414
same,glycan array binding signal (z-score),[5],4.34
same,glycan array binding signal (z-score),Gal6S(b1-3)GlcNAc6S,-0.529
same,glycan array binding signal (z-score),[6],-0.513
same,glycan array binding signal (z-score),[7],2.47
same,glycan array binding signal (z-score),[8],-0.39
same,glycan array binding signal (z-score),GalNAc(b1-4)GlcNAc,8.76
same,glycan array binding signal (z-score),[9],-0.389
same,glycan array binding signal (z-score),[10],-0.443
same,glycan array binding signal (z-score),[11],0.144
same,glycan array binding signal (z-score),[12],0.541
same,glycan array binding signal (z-score),[13],1.26
same,glycan array binding signal (z-score),Neu5Ac(a2-3)Gal,-0.106
same,glycan array binding signal (z-score),[14],-0.011
same,glycan array binding signal (z-score),[15],-0.391
same,glycan array binding signal (z-score),[16],-0.571
same,glycan array binding signal (z-score),Neu5Ac(a2-3)GalNAc,-0.206
same,glycan array binding signal (z-score),[17],-0.165
same,glycan array binding signal (z-score),[18],0.243
same,glycan array binding signal (z-score),[19],-0.054
same,glycan array binding signal (z-score),[20],0.077
same,glycan array binding signal (z-score),[21],-0.58
same,glycan array binding signal (z-score),Neu5Ac(b2-6)GalNAc,-0.728
same,glycan array binding signal (z-score),[22],-0.145
